# Reference: PubChem BioAssay AID2315 (National Center for Advancing Translational Sciences (NCATS), 2010)
# Where “and” joins values, the source holds several entries; their conditions need not be identical. Equal values may be shown once. Hit rate of the full screen: of about 290,000 compounds, about 27,000 (9.3%) were called active. The sample holds actives, similar compounds and a random draw of the others, so the mix is not that of the screen. A number with no mark means an inactive call. No stated cut-off is given here; in the data, active means inhibition mostly above about 28% (no sharp cut-off); inactive means mostly below about 43%.
# Test: A qHTS for Small Molecule Inhibitors of Shiga Toxin; further: 0% is about no effect
# Details: Vero cells, Shiga toxin protein synthesis inhibition reporter; at 38.7 µM, active compounds read high
row,Structure (SMILES),inhibition
1,CC(C)(C)c1ccc(OC2=CS(=O)(=O)c3ccccc32)cc1,135% (active)
2,Cc1ccc(S(=O)(=O)N2CCC(C(=O)NCC3CCCO3)CC2)cc1 (stereo not given),-25.2%
3,O=C(Cn1c[n+](CC(=O)c2ccc([N+](=O)[O-])cc2)cn1)c1ccc([N+](=O)[O-])cc1,-3.01% and 31.4%
4,NNC(=O)CSc1nnc(-c2ccccc2)n1-c1ccccc1,-7.44%
5,CCN(Cc1ccccc1)C(=O)CN1C(=S)NC(C)(C)CC1C (stereo not given),-3.94%
6,C=CCSc1nnc(N2C(=O)C(O)=C(C(=O)c3ccco3)C2c2ccc(F)cc2)s1 (stereo not given),19.6%
7,CN(C)c1ccnc2sc(C(=O)c3ccccc3)c(N)c12,25.4% (active)
8,COc1ccc(/C=C(/NC(=O)c2ccccc2)C(=O)Nc2cccc(C(=O)O)c2)cc1,-15.3%
9,CCNS(=O)(=O)c1ccc(NC(=O)Nc2cccc(OC)c2)cc1,-33.1%
10,Cc1nc(C)c(C(=O)Nc2cccc(C)c2C)o1,-7.98%
11,CN(C)/C=C/C(=O)c1ccccc1F,30.4%
12,COc1cccc(NC(=O)c2nn(C34CC5CC(CC(C5)C3)C4)cc2[N+](=O)[O-])c1,28.3%
13,COc1ccccc1C(=O)COC(=O)CNS(=O)(=O)c1ccc(NC(C)=O)cc1,-27.5%
14,CSc1c(SCc2ccccc2)cnn(Cc2ccccc2)c1=O,10.6%
15,CCCN(CCC)c1ccc(C(O)c2nnc(-c3ccccc3)o2)cc1 (stereo not given),29.6%
16,CCCOc1ccc(Cc2c(O)nc(N)[nH]c2=O)cc1C,1.67%
17,O=C(COc1ccccc1)NCCc1nc2ccccc2[nH]1,-37.8%
18,Cc1n[nH]c(C)c1S(=O)(=O)N1CCCC(C(=O)Nc2ccc(Br)cc2)C1 (stereo not given),3.93%
19,O=C(CN1CCN(c2ccccc2F)CC1)c1ccc2c(c1)OCO2,53% (active)
20,CCOC(=O)C1CCCN(S(=O)(=O)c2ccc3c(c2)C(C)(C)C(=O)N3C)C1 (stereo not given),-10.9%
21,CNC(=O)c1sc(NCc2ccccc2OC)nc1C,4.08%
22,O=C(c1c(F)cccc1Cl)N1CCN(c2ccccn2)CC1,-18.5%
23,COc1cccc(NC(=O)N2C3CCCC2CC(NC(C)=O)C3)c1 (stereo not given),-2.41%
24,Cc1cccc(CN2CCC(CNC(=O)Nc3ccc(F)c(Cl)c3)CC2)c1,-4.78%
25,O=C(NCc1ccco1)c1ccc([N+](=O)[O-])cc1Cl,-6.09%

row,Structure (SMILES),inhibition
1,Cc1cccc(NC(=O)c2cccc(C(F)(F)F)c2)c1,77.8% (active)
2,COc1ccc2nc(C)cc(Nc3cccc(C(=O)O)c3)c2c1,-3.88%
3,CCn1cc(C(=O)NCC(=O)NC(C)(C)CO)c(=O)c2cc3c(cc21)OCO3,-1.71%
4,COc1ccccc1C(=O)Nc1ccnn1C1CCN(C(=O)C(C)(C)C)CC1,20.1%
5,Nc1ccccc1SC(C[N+](=O)[O-])c1ccccc1 (stereo not given),77.6% (active)
6,COCCN1CCN(C(=O)c2cc(COc3ccc(F)cc3Cl)on2)CC1,-23.4%
7,CC1(C)C2CCC1(CS(=O)(=O)NCCc1c[nH]c3ccccc13)C(=O)C2 (stereo not given),23.7%
8,CN(CC1CCCO1)S(=O)(=O)c1ccc(C(=O)Nc2ccc([N+](=O)[O-])cc2)cc1 (stereo not given),14%
9,Cc1cccc(NC(=O)c2nc(S(=O)(=O)Cc3ccccc3)ncc2Cl)c1,34.1% (active)
10,CC(C)c1c(C(=O)N/N=C/c2ccccc2C(=O)O)nnn1-c1nonc1N,0.546%
11,CC(=O)NC(CC(=O)Nc1cccc(S(=O)(=O)N2CCCC2)c1)c1ccccc1 (stereo not given),-34.1%
12,O=C(Nc1ccccc1F)c1ccccc1-c1ccccc1,7.36%
13,CN1C(=O)C(CC(=O)Nc2ccccc2)S/C1=N/c1nccs1 (stereo not given),-5.12%
14,COc1cccc(N2C(=O)CN(Cc3ccccc3)C2=S)c1,24.3%
15,Cc1ccc(S(=O)(=O)NNC(=O)/C=C/c2cccc(F)c2)cc1,-5.71%
16,Cc1cccc[n+]1CC(=O)c1ccccc1,5.04%
17,O=C(N/N=C/c1ccco1)c1ccc(C(=O)N/N=C/c2ccco2)o1,-3.95%
18,Cc1cccc(CCNS(=O)(=O)c2ccc3c(c2)NC(=O)CO3)c1,-6.16%
19,COc1cc(NS(=O)(=O)c2ccc(NC(=S)NC(=O)c3ccccc3)cc2)nc(OC)n1,-2.7%
20,O=C(COc1ccc(Cl)cc1Cl)NCCCNC(=O)c1cnccn1,-3.62%
21,C/C(=N\Nc1ncc(Cl)cc1Cl)c1cccs1,101% (active)
22,Cc1cc(NC(=O)CSc2nnnn2-c2ccc(F)cc2)no1,24.2%
23,Cc1cc(N/C=C\C(=O)c2ccc(Cl)c(Cl)c2)no1,59.9% (active)
24,O=C(O)C(c1ccccc1)N1C(=O)/C(=C\c2ccc(-c3cccc(Cl)c3)o2)SC1=S (stereo not given),-2.95%
25,O=C1NC(c2ccccc2)Oc2ccccc21 (stereo not given),-5.27%

row,Structure (SMILES),inhibition
1,Cn1ncc(Br)c1C(=O)NCc1cccs1,20.7%
2,C[C@H]1CCC[C@@]2(C)CCCC[C@]12O,12.1%
3,CCc1nonc1NC(=O)c1oc2ccc(Cl)cc2c1C,1.67%
4,O=C(Cc1ccccc1)Nc1cccc(NC(=O)c2ccccc2)c1,-14.6%
5,O=C(COc1ccccc1[N+](=O)[O-])NC1CC1,19.4%
6,COc1cc(CCC(=O)Nc2ccncc2Cl)cc(OC)c1OC,-2.22%
7,N#CCC(=O)NC1CCC(CC2CCC(NC(=O)CC#N)CC2)CC1 (stereo not given),-8.84%
8,c1csc(-c2nnc(COc3ccc4c(c3)OCO4)o2)c1,100% (active)
9,Cc1nc(CNS(=O)(=O)c2cccnc2)cs1,-1.16%
10,COc1ccc(S(=O)(=O)Nc2cccc3cccnc23)c(N)c1,-26.8%
11,Cc1ccc2c(c1)N(CC(=O)NCC1CCCO1)C(=O)CO2 (stereo not given),40.5%
12,COC(=O)CNC(=O)c1ccccc1F,-15.6%
13,Cc1ccc(NN=C2C(=O)OC(C)(C)OC2=O)c(C)c1,93.9% (active)
14,COc1ccc(NC(=O)NN2CCN(C)CC2)c(OC)c1,-17.8%
15,O=C1c2ccccc2C(=O)C1c1ccccc1F,-16.3%
16,Cc1ccc(S(=O)(=O)NCC(=O)N(CC(=O)NCC2CCCO2)c2cccc(F)c2)cc1 (stereo not given),-9.17%
17,c1cnc(N2CCN(c3ccc4ccccc4n3)CC2)nc1,71.6% (active)
18,Cc1cc(C)cc(C(=O)OCC(=O)NCCNC(=O)COC(=O)c2cc(C)cc(C)c2)c1,22.3%
19,O=C(NCCCn1ccnc1)c1cc(-c2ccccc2)on1,146% (active)
20,CC1=NOC(=O)/C1=C\c1ccccc1,-4.49%
21,NC(=O)c1cc(S(=O)(=O)N2CCCC2)ccc1OCc1ccc(F)cc1,-10.2%
22,CC(CCc1ccccc1)NC(=O)c1ccc(Br)o1 (stereo not given),0.792%
23,O=C(Cc1ccccn1)c1ccc(O)cc1O,-4.76%
24,CC1CCCCC1NC(=O)CCS(=O)(=O)c1ccc2c(c1)NC(=O)CO2 (stereo not given),49.7%
25,COc1ccc(CCNC(=O)c2ccccc2OCc2ccccc2)cc1,14.7%

row,Structure (SMILES),inhibition
1,O=C(NNS(=O)(=O)c1ccc(F)cc1)c1ccc([N+](=O)[O-])cc1Cl,30.1%
2,C=CCOc1ccc(C(=O)Nc2ccccc2C(=O)N2CCCC2)cc1,13.9%
3,CCSc1nsc(NC(=O)Nc2cccc(C(C)=O)c2)n1,41.5% (active)
4,C=CCn1c(=NC(=O)c2cccs2)sc2cc(NC(C)=O)ccc21,47.4% (active)
5,O=C(N/N=C/c1ccccn1)c1ccc(S(=O)(=O)N2CCCCCC2)cc1,184% (active)
6,COc1cc(/C(=C/c2ccccc2)c2ccccc2)c2c(c1)oc1ccccc12,-7.7%
7,CCOC(=O)CSc1nnc(CNc2ccc(F)cc2)o1,-20.4%
8,Cc1ccc(C(=O)NNC(=O)OC(C)(C)C)c(Cl)c1,90.5% (active)
9,COc1ccc(S(=O)(=O)N2CCC(C(=O)N3CCCC3)CC2)cc1C,-7.97%
10,Cc1nnc(SCc2nc3ccccc3nc2C)s1,-8.09%
11,Cc1cccc(NC(=O)N2CCCCCC2)c1C,46.2%
12,O=S(O)S(=O)(=O)O,6.15%
13,CCOc1ccc(C(=O)Nc2cccc(SC)c2)cc1,47.7% (active)
14,COCC(C)n1c(C)cc(C(=O)COc2ccc(C)nc2[N+](=O)[O-])c1C (stereo not given),27%
15,COc1ccccc1OCCOc1ccc(/C=C2\C(=N)N3N=C(C)SC3=NC2=O)cc1,2.39%
16,CN(c1ccc(C(=O)NCCC2=CCCCC2)cc1)S(C)(=O)=O,89.4% (active)
17,COc1cccc(NC(=O)NCCN2CCCCC2)c1,17.6%
18,COc1cc(NC(=O)c2ccccc2)c(OC)cc1NC(=O)Cc1ccccc1,-6.61%
19,O=C(O)c1ccccc1C(=O)NC1=NN(c2ccccc2)CC1,3.05%
20,COC(=O)c1cccc(C(=O)N2CCCC(Nc3ccc4c(c3)OCCO4)C2)c1 (stereo not given),2.25%
21,CCOC(=O)CSc1nc2ccc(C)cc2n2cnnc12,9.64%
22,COc1ccc(/C=C(\C#N)c2c[nH]c3ccccc23)cc1,68% (active)
23,Clc1ccc(Cc2nnc(-c3cccs3)o2)cc1,12.1%
24,Cc1ccc(S(=O)(=O)N2CCN(C(=O)N3CCOCC3)CC2)c(C)c1,-2.32%
25,COC(=O)c1ccccc1NC(=O)CSc1nc2c(c(=O)[nH]1)CCC2,-2.68%
